Source: PubChem
Rows were chosen to be rich in hits. Some 19% of all compounds tested hit in one or more screens of this group.
HT1080-NT tox: kills 2HG-producing HT-1080-NT fibrosarcoma cells | HT-1080-NT fibrosarcoma viability, CellTiter-Glo ATP luminescence, 48 h | Potency, µM (highest dose often 46.1 µM), without a hit: at the highest dose activity, negative = less viability, actives largely listed as cytotoxic | 1.6% of 360,000 active | AID 686970;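 note: NT is the 2HG producing partner of a matched IDH1 knockdown line; potency is the fitted concentration of half-maximal effect; 0% = DMSO-treated cells and -100% = media-only wells without cells; nearly all actives have a fitted effect of over 55% in size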
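Viability of the 2HG-overproducing fibrosarcoma line after 48 hours of compound exposure at 37 degrees C was determined by luminescence with CellTiter-Glo, and concentration-effect curves were then fitted and categorized.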
TDP1 cell CPT: growth inhibition of DT40 Tdp1-/-;hTDP1 cells with camptothecin (screen for TDP1 inhibitors). chicken DT40 Tdp1-/-;hTDP1 cells + 20 nM CPT, ATP luminescence, 48 h. Potency, µM (doses to about 46.2 µM), for the others: at the top dose activity change, negative = growth inhibition, most hits filed as inhibitors. 12% of 420,000 active. AID 686979; note: potency is the fitted concentration of half-maximal effect; nearly all actives have a fitted effect of over 55% in size
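Chicken DT40 Tdp1-/- cells complemented with human TDP1, 400 cells/well, exposed to compounds plus 20 nM camptothecin for at least 48 h at 37 C; viability read as ATP content by CellTiter-Glo luminescence.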
HT1080 IDH1KD tx: kills HT-1080 cells with IDH1 knockdown; 2% of 360,000 active; Potency, µM (highest dose often 46.1 µM), for the others: at the highest dose activity, negative = toxicity, usual class: cytotoxic; HT-1080 IDH1 knockdown viability, ATP luminescence, 48 h;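 note: potency is the fitted concentration of half-maximal effect; 0% = DMSO wells and -100% = cell-free medium wells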
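Knockdown cells (IDH1KD HT-1080) received compounds 2 h after plating at 750 cells/well and were kept 48 h at 37 °C in 5% FBS RPMI. A CellTiter-Glo luminescence read gave % activity for curve fitting.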
ELG1 DNA repair: blocks ELG1-dependent DNA repair in HEK293T cells; HEK293T ELG1-luciferase reporter, luminescence, 16 h; DNA damage induced by 5-fluorouridine; Potency, µM (doses to about 46.1 µM), for inactives: top-dose activity change, negative = inhibition, hits mostly inhibitors; 2.3% of 330,000 active; AID 504467; note: potency is the fitted concentration of half-maximal effect; nearly all actives have a fitted effect of over 55% in size
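In this reporter screen, reduction of luminescence relative to DMSO vehicle indicated activity. Compounds and 5-fluorouridine were added together to 2,000 cells per well, incubated for 16 hr at 37 °C, then developed with ONE-Glo.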
IL-1B inflam inh: blocks inflammasome-driven IL-1 beta release | THP-1 LPS/ATP IL-1B secretion, AlphaLISA, 16 h; active compounds read low | AID 743279 | 4.7% of 360,000 active | activity change, % at 57.5 µM; in the data active = activity change below about -50%; inconclusive = mostly about -30% to -49%
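THP-1 cells pretreated 1 hr with compounds (up to 57.5 uM final), then stimulated with LPS (250 ng/mL final) plus ATP (1.25 mM final); secreted IL-1B measured by AlphaLISA after 16 hr, decreased signal indicating inhibition.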
TDP1 cell noCPT: qHTS for Inhibitors of human tyrosyl-DNA phosphodiesterase 1 (TDP1): qHTS in cells in absence of CPT; 15% of 420,000 active; DT40 Tdp1-/- hTDP1 cells, no CPT, ATP luminescence, 48 h; Potency, µM (highest dose often 46.2 µM), without a hit: at the top dose activity change, negative = growth inhibition, actives largely listed as inhibitors; AID 686978, 2013; note: potency is the fitted concentration of half-maximal effect; nearly all actives have a fitted effect of over 55% in size
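Growth kinetics read by CellTiter-Glo luminescence after ≥48 hr at 37 °C. Cells: DT40 Tdp1-/- stably carrying human TDP1, 400 per well, compound exposure in the absence of CPT (DMSO vehicle).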
* = called active by the depositor. Unless noted, calls come from the whole dose curve; as a rule, active = well fitted curve in the direction sought with a large enough effect; inconclusive = small, poorly fitted or top-dose-only effect, or another doubt; inactive = no such curve, though single readings can be large; an effect the other way counts as inactive or inconclusive. Unless noted, % is set by controls: 0 for no effect and ±100 for the full control effect.

Screening COc1ccc(-c2csc(C(O)c3cccc(OC)c3)n2)cc1 (stereo unspecified) returned HT1080-NT tox -17.5%, TDP1 cell CPT 11.6µM*, HT1080 IDH1KD tx inconclusive, IL-1B inflam inh 10.5 and TDP1 cell noCPT inconclusive.
For CC(=O)Nc1ccc(O)cc1[N+](=O)[O-] the results were HT1080-NT tox -7.1%, TDP1 cell CPT 5.6%, HT1080 IDH1KD tx -6.0%, ELG1 DNA repair 16.9%, IL-1B inflam inh 25.5 and TDP1 cell noCPT -17.8%.
Screening Cc1cc(-c2ccc(C(C)C)c(S(=O)(=O)N3CCN(c4ccccn4)CC3)c2)on1 returned HT1080-NT tox 2.1%, TDP1 cell CPT 18.4µM*, HT1080 IDH1KD tx -2.0%, ELG1 DNA repair 16.4µM*, IL-1B inflam inh 18.2 and TDP1 cell noCPT 20.6µM*.
`CCCCOc1ccc(C(C)NC(=O)C2CCCN(S(=O)(=O)CCC)C2)cc1` (stereo unspecified) gave HT1080-NT tox -5.0%, TDP1 cell CPT 11.6µM*, HT1080 IDH1KD tx -16.2%, ELG1 DNA repair -17.6%, IL-1B inflam inh 0.9 and TDP1 cell noCPT 16.4µM*.
For COc1ccc(NC(=O)CNC(=O)C23CC4CC(CC(C4)C2)C3)c(OC)c1 the results were HT1080-NT tox 0.5%, TDP1 cell CPT inconclusive, HT1080 IDH1KD tx -0.6%, ELG1 DNA repair 14.2%, IL-1B inflam inh -8.3 and TDP1 cell noCPT inconclusive.
Cc1cc(C)c2sc(NC(=O)C3=COCCO3)nc2c1 was read as HT1080-NT tox -1.4%, TDP1 cell CPT -11.0%, HT1080 IDH1KD tx -22.2%, ELG1 DNA repair inconclusive, IL-1B inflam inh -58.3* and TDP1 cell noCPT -14.9%.
CCN1C(=O)[C@H]2[C@@H](c3ccc(Cl)cc3)N3C(=O)CN(CC4CC4)C(=O)[C@@]3(C)[C@H]2C1=O was read as HT1080-NT tox 12.6%, TDP1 cell CPT 6.3%, HT1080 IDH1KD tx 12.8%, ELG1 DNA repair 7.2%, IL-1B inflam inh 20.7 and TDP1 cell noCPT 1.2%.
For Cc1cc(C)c2nc(N(CCCN(C)C)C(=O)c3ccc4c(c3)CCCC4)sc2c1 the results were HT1080-NT tox -15.2%, TDP1 cell CPT 20.6µM*, HT1080 IDH1KD tx inconclusive, ELG1 DNA repair -9.7%, IL-1B inflam inh -77.8* and TDP1 cell noCPT 10.3µM*.
Screening CC(C)c1ccc(S(=O)(=O)N2CCN(C(=O)CN3C(=O)c4ccccc4C3=O)CC2)cc1 returned HT1080-NT tox 4.8%, TDP1 cell CPT -9.9%, HT1080 IDH1KD tx 9.7%, ELG1 DNA repair inconclusive, IL-1B inflam inh 30.4 and TDP1 cell noCPT 0.1%.
`CC(NC(=O)C(=O)NN=C1CCCC1)c1ccccc1` (stereo unspecified) gave HT1080-NT tox 12.3%, TDP1 cell CPT 3.8%, HT1080 IDH1KD tx 12.4%, ELG1 DNA repair 19.0%, IL-1B inflam inh -8.8 and TDP1 cell noCPT -11.0%.
`O=c1[nH]c(-c2ccccn2)cc2ccccc12` gave HT1080-NT tox -10.0%, TDP1 cell CPT -27.6%, HT1080 IDH1KD tx -26.5%, ELG1 DNA repair inconclusive, IL-1B inflam inh -55.6* and TDP1 cell noCPT -21.3%.
`CCOC(=O)Nc1nc(C)c(C(=O)c2ccc(Cl)cc2)s1` gave HT1080-NT tox -4.3%, TDP1 cell CPT inconclusive, HT1080 IDH1KD tx -11.8%, ELG1 DNA repair 7.5%, IL-1B inflam inh 6.4 and TDP1 cell noCPT inconclusive.
Screening O=C(Nc1nc2cc3c(cc2s1)OCCO3)C1=COCCO1 returned HT1080-NT tox 14.6µM*, TDP1 cell CPT 23.1µM*, HT1080 IDH1KD tx 13µM*, ELG1 DNA repair inconclusive, IL-1B inflam inh -53.0* and TDP1 cell noCPT inconclusive.
CCCC12CN3CC(CCC)(CN(C1)C3c1ccccc1)C2=O (stereo unspecified) was read as TDP1 cell CPT 4.11µM* and TDP1 cell noCPT inconclusive.
For Nc1nccc2c1ncn2C1OC(CO)C(O)C1O (stereo unspecified) the results were HT1080-NT tox -5.5%, TDP1 cell CPT 7.31µM*, HT1080 IDH1KD tx -15.6%, IL-1B inflam inh inconclusive and TDP1 cell noCPT 5.8µM*.
Screening COCCN=C1Sc2nc3cc4c(cc3cc2CN1CC1CCCO1)OCO4 (stereo unspecified) returned HT1080-NT tox 0.6%, TDP1 cell CPT -28.6%, HT1080 IDH1KD tx 1.3%, ELG1 DNA repair -4.4%, IL-1B inflam inh 13.5 and TDP1 cell noCPT -14.1%.
`Cn1c(=O)c(=O)n(C)c2cc(N3CCCC3)c(NC(=O)c3ccccc3Cl)cc21` gave TDP1 cell CPT -6.4% and TDP1 cell noCPT inconclusive.
`CCOc1cc(OCC)cc(C(=O)N2CCC[C@H]2C(=O)N2CCC[C@H]2C(=O)NCc2ccccn2)c1` gave HT1080-NT tox 24.2%, TDP1 cell CPT 5.9%, HT1080 IDH1KD tx 14.3%, IL-1B inflam inh -7.5 and TDP1 cell noCPT -4.0%.
For O=C(c1ccncc1)N1CCC2(CC1)CCN(c1ncccn1)CC2 the results were TDP1 cell CPT -7.6% and TDP1 cell noCPT -28.0%.
For COc1ccc2sc(NC(=O)c3ccco3)nc2c1 the results were HT1080-NT tox inconclusive, TDP1 cell CPT inconclusive, HT1080 IDH1KD tx -20.3%, ELG1 DNA repair inconclusive, IL-1B inflam inh 8.0 and TDP1 cell noCPT -23.9%.
`CCOC(=O)c1ccc(NC(=O)CSc2nc(-c3cccs3)cc(C(F)(F)F)c2C#N)cc1` gave TDP1 cell CPT inconclusive and TDP1 cell noCPT -25.1%.
For N=c1sccn1CC(=O)Nc1ccccc1Oc1ccccc1 the results were HT1080-NT tox -7.1%, TDP1 cell CPT -0.8%, HT1080 IDH1KD tx -5.4%, ELG1 DNA repair 13.6%, IL-1B inflam inh -28.9 and TDP1 cell noCPT -10.2%.
For COc1ccccc1N1CCN(C(CNC(=O)C2CCCCC2)c2cccnc2)CC1 (stereo unspecified) the results were HT1080-NT tox -4.4%, TDP1 cell CPT 8.2µM*, HT1080 IDH1KD tx 1.0%, ELG1 DNA repair -13.8%, IL-1B inflam inh 5.8 and TDP1 cell noCPT 10.3µM*.
`COCCCN(C(=O)c1ccco1)c1nc(-c2cc(OC)ccc2OC)cs1` gave HT1080-NT tox inconclusive, TDP1 cell CPT inconclusive, HT1080 IDH1KD tx 3.6%, ELG1 DNA repair inconclusive, IL-1B inflam inh -8.1 and TDP1 cell noCPT inconclusive.
CCS/C(N)=N/N=C/c1cc(C)ccc1O was read as HT1080-NT tox -3.2%, TDP1 cell CPT 0.581µM*, HT1080 IDH1KD tx inconclusive, ELG1 DNA repair inconclusive, IL-1B inflam inh -55.1* and TDP1 cell noCPT 0.82µM*.
CCOC(=O)C1CCCN(C(=O)CCn2nnnc2CN2CCOCC2)C1 (stereo unspecified) was read as HT1080-NT tox 0.6%, TDP1 cell CPT 2.7%, HT1080 IDH1KD tx 0.4%, ELG1 DNA repair 6.8%, IL-1B inflam inh 0.0 and TDP1 cell noCPT -3.3%.
